Results from the antibiotic and cytotoxicity screens of Wong et al. (2023).
Screen size: about 39,000 compounds; about 3,300 (8.5%) were called active. This is one part of a sample in which actives are shown more often than they occur.

System: HepG2
Assay: cytotoxicity call (relative viability < 0.9)
Details: 10 µM

SMILES	cytotoxicity call
CCS(=O)(=O)N(C)C[C@H]1OCc2ccccc2-c2c(n(C)c3ccccc23)C(=O)N([C@H](C)CO)C[C@H]1C	inactive
CC(C)CC#Cc1ccc2c(c1)O[C@H](CN(C)Cc1cncnc1)[C@@H](C)CN([C@H](C)CO)S2(=O)=O	inactive
OC[C@@H]1CC[C@@H]2O[C@H](CCc3ccc(C#Cc4ccccc4)cc3)[C@@H](n3cc(-c4ccccc4)nn3)C[C@@H]2O1	active
CN1CCN(C(=O)C[C@@H]2C=C[C@@H](NC(=O)Nc3ccccc3F)[C@@H](CO)O2)CC1	inactive
C[C@@H]1CN([C@H](C)CO)C(=O)Cc2cc(NC(=O)NC3CCCCC3)ccc2O[C@@H]1CN(C)Cc1ccc(C(=O)Nc2ccccc2N)cc1	active
Clc1ccc(CON=C(Cn2ccnc2)c2ccc(Cl)cc2Cl)c(Cl)c1.O=[N+]([O-])O	inactive
O=C(CCCCCNC(=O)OCc1ccc(CO[C@@H]2C[C@H](C3CCCCC3)C=C(C(=O)N3CCN(Cc4ccccc4)CC3)O2)cc1)NO	inactive
CC(=O)NCCCC[C@@H]1NC(=O)[C@H]2C[C@@H](C(=O)NCCCC[N+](C)(C)C)[C@@H](c3cccc(OCCO)c3)N2C1=O	inactive
COc1ccc(NC(=O)Nc2ccc3c(c2)CC(=O)N([C@H](C)CO)C[C@@H](C)[C@H](CN(C)Cc2ccc(Cl)c(Cl)c2)O3)cc1	active
C[C@@H]1CCCCO[C@H](CN(C)C(=O)Nc2cccc3ccccc23)[C@H](C)CN([C@H](C)CO)C(=O)c2cc(NS(C)(=O)=O)ccc2O1	active
Cc1ccc(S(=O)(=O)Nc2ccc3c(c2)C(=O)N([C@@H](C)CO)C[C@H](C)[C@H](CN(C)Cc2ccc4c(c2)OCO4)OCCCC[C@@H](C)O3)cc1	inactive
CC1(C)CCC2=C(O1)C(=O)c1ccccc1C2=O [alpha-LAPACHONE ]	inactive
CCCNC(=O)c1cc2c(c(-c3cccc(-c4cccc(F)c4)c3)n1)[C@H](CCO)N([S@@](=O)C(C)(C)C)C2	inactive
COc1ccc(S(=O)(=O)Nc2ccc3c(c2)C(=O)N([C@@H](C)CO)C[C@H](C)[C@H](CN(C)Cc2ccc(C(=O)O)cc2)OCCCC[C@@H](C)O3)cc1	inactive
COc1cccc(NC(=O)N[C@@H]2CC[C@H](CC(=O)N3CCOCC3)O[C@H]2CO)c1	inactive
Cc1ccc(S(=O)(=O)N(C)C[C@@H]2OCCCC[C@@H](C)Oc3ccc(NC(=O)c4ccccc4)cc3C(=O)N([C@@H](C)CO)C[C@H]2C)cc1	inactive
C[C@@H]1CCCCO[C@@H](CN(C)C(=O)Nc2ccc(F)cc2)[C@@H](C)CN([C@H](C)CO)C(=O)c2cc(NC(=O)Nc3ccc(C(F)(F)F)cc3)ccc2O1	inactive
O=C(C[C@@H]1CC[C@H]2[C@@H](COC[C@@H](O)CN2Cc2cc(F)ccc2F)O1)N[C@H]1CCN(Cc2ccccc2)C1	inactive
CCOC(=O)C(CCc1ccccc1)NC1CCc2ccccc2N(CC(=O)O)C1=O.Cl (stereo unspecified)	inactive
C[C@@H]1CN([C@H](C)CO)C(=O)c2cccc(NC(=O)Nc3ccc(C(F)(F)F)cc3)c2O[C@@H]1CN(C)C(=O)Nc1ccc(F)cc1	inactive
CCOC(=O)[C@H]1C/C=C/C[C@H](C(=O)OCC)C(=O)O[C@H]2[C@@H](OC)O[C@H](CO)[C@@H](OC(=O)Nc3ccc(Br)cc3)[C@@H]2OC1=O	active
C=c1cc(C)ccc1=C1NN=C(NC(=O)CC)O1	inactive
C[C@@H]1CN([C@H](C)CO)C(=O)c2cccc(NC(=O)Nc3ccc(F)cc3)c2O[C@H]1CN(C)CC1CCCCC1	inactive

SMILES	cytotoxicity call
CO[C@H]1O[C@H](COS(=O)(=O)O)[C@@H](O[C@@H]2O[C@@H](C(=O)O)[C@@H](OC)[C@H](O)[C@H]2OS(=O)(=O)O)[C@H](O)[C@H]1NS(=O)(=O)O	inactive
C[C@H](CO)N1C[C@H](C)[C@H](CN(C)C(=O)c2ccc3c(c2)OCO3)Oc2ncc(C3=CCCC3)cc2C1=O	inactive
C[C@@H]1CN([C@@H](C)CO)C(=O)c2cc(NS(=O)(=O)c3cccs3)ccc2O[C@@H](C)CCCCO[C@H]1CN(C)S(=O)(=O)c1ccc(Cl)cc1	active
C[C@@H]1CN([C@H](C)CO)C(=O)c2c(c3ccccc3n2C)-c2ccccc2CO[C@H]1CN(C)C(=O)Nc1ccc(-c2ccccc2)cc1	active
C[C@@H]1CN([C@H](C)CO)C(=O)c2cc(NC(=O)NC3CCCCC3)ccc2O[C@@H](C)CCCCO[C@H]1CN(C)C(=O)Nc1ccc(C(F)(F)F)cc1	inactive
CC(C)NC(=O)N(C)C[C@@H]1Oc2ccc(NS(=O)(=O)c3ccc(Cl)cc3)cc2CC(=O)N([C@@H](C)CO)C[C@H]1C	inactive
Cc1ccc(S(=O)(=O)N(C)C[C@@H]2OCCCC[C@@H](C)Oc3ccc(NC(=O)Nc4ccc(C(F)(F)F)cc4)cc3C(=O)N([C@@H](C)CO)C[C@H]2C)cc1	active
Cc1noc(C)c1S(=O)(=O)N(C)C[C@@H]1Oc2ccc(NC(=O)Cc3ccccc3)cc2CC(=O)N([C@@H](C)CO)C[C@@H]1C	inactive
C[C@@H]1CCCCO[C@@H](CN(C)C(=O)Cc2ccccc2)[C@@H](C)CN([C@H](C)CO)C(=O)c2cc(NS(=O)(=O)c3ccc(F)cc3)ccc2O1	inactive
C[C@H](O)C#Cc1ccc2c(c1)O[C@H](CN(C)C(=O)CN(C)C)[C@@H](C)CN([C@@H](C)CO)S2(=O)=O	inactive
C[C@H](CO)N1C[C@H](C)[C@@H](CN(C)Cc2ccc(Oc3ccccc3)cc2)Oc2c(NC(=O)C3CCCCC3)cccc2C1=O	active
Cc1ccc(S(=O)(=O)N(C)C[C@H]2OCCCC[C@H](C)Oc3ccc(NS(=O)(=O)c4ccc(F)cc4)cc3C(=O)N([C@H](C)CO)C[C@@H]2C)cc1	inactive
Cc1ccc(S(=O)(=O)N(C)C[C@@H]2Oc3ccc(NC(=O)Cn4cnnn4)cc3CC(=O)N([C@H](C)CO)C[C@@H]2C)cc1	inactive
C[C@@H]1CN([C@@H](C)CO)C(=O)c2cc(NC(=O)Cc3cn(C)c4ccccc34)ccc2O[C@H]1CN(C)S(=O)(=O)c1cn(C)cn1	inactive
CCC(=O)OCC(=O)C1(OC(=O)CC)C(C)CC2C3CCC4=CC(=O)C=CC4(C)C3(Cl)C(O)CC21C (stereo unspecified)	inactive
C[C@@H]1CN([C@H](C)CO)C(=O)Cc2cc(NC(=O)Cc3ccccc3)ccc2O[C@H]1CN(C)C(=O)Nc1ccc(C(F)(F)F)cc1	inactive
C[C@H]1CN([C@@H](C)CO)C(=O)c2cccc(NC(=O)c3cnccn3)c2O[C@H]1CN(C)C(=O)Nc1ccccc1	inactive
C[C@H](CO)N1C[C@H](C)[C@@H](CN(C)Cc2ccc(C(F)(F)F)cc2)Oc2ccc(NC(=O)Cc3ccccc3)cc2CC1=O	inactive
C[C@H]1CCCCO[C@@H](CN(C)S(=O)(=O)c2ccc(Cl)cc2)[C@@H](C)CN([C@@H](C)CO)C(=O)c2cc(NS(=O)(=O)c3ccc(F)cc3)ccc2O1	inactive
CO[C@H]1CN(C)C(=O)c2cc(NC(=O)C3CC3)ccc2OC[C@@H](C)N(C(=O)CN2CCOCC2)C[C@@H]1C	inactive
C[C@H](CO)N1C[C@H](C)[C@@H](CN(C)C(=O)CN(C)C)Oc2cc(C#Cc3ccccc3)ccc2S1(=O)=O	active
Cc1noc(C)c1S(=O)(=O)Nc1ccc2c(c1)C(=O)N([C@H](C)CO)C[C@@H](C)[C@@H](CN(C)S(=O)(=O)c1cn(C)cn1)OCCCC[C@@H](C)O2	inactive
COc1ccc(CN(C)C[C@@H]2Oc3ccc(NS(=O)(=O)c4cn(C)cn4)cc3C(=O)N([C@@H](C)CO)C[C@@H]2C)cc1	inactive
